LMNA splice mod – qHTS Assay for Modulators of Lamin A Splicing; Potency, µM (titrated, usually from 46.1 µM), for the others: top-dose ratio change, negative = inhibition, actives largely listed as inhibitors; AID 1487, 2009; HeLa LMNA splicing GFP/RFP minigene ratio, 48 h; 200,000 tested, 0.01% active; active = well fitted inhibition curve with a large enough effect in the signal ratio, with a control signal flat, not every such curve was filed as active; inconclusive = small, poorly fitted or top-dose-only effect, or effect the other way, or a change in a side signal; the % refers to the signal ratio; note: potency is the fitted concentration of half-maximal effect
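S3 HeLa stable clones carrying a lamin A-EGFP splicing minigene plus DsRed2 were seeded at 600 cells/well in Opti-MEM with 2% FBS, pin-dosed and incubated 48 h at 37°C. Acumen cytometry (488 nm) gave the GFP/RFP total-intensity ratio.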
Luc counter – Counterscreen for Luciferase (Kinase-Glo TM) Inhibition; Luciferin 4-monooxygenase (Photuris pensylvanica), Q27757; Kinase-Glo luciferase, ATP luminescence, 8 min; Potency, µM (highest dose often 38.3 µM), for inactives: at the top dose activity change, negative = inhibition, usual class: inhibitors; 200,000 tested, 0.28% active; active = well fitted inhibition curve with a large enough effect; inconclusive = small, poorly fitted or top-dose-only effect; note: potency is the fitted concentration of half-maximal effect; nearly all actives have a fitted effect of over 60% in size
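Light output from Kinase-Glo luciferase with luciferin and 10 uM ATP in 50 mM imidazole pH 7.2, KCl, MgCl2, Tween 20, BSA; compound pin-delivered, 8-min ambient incubation, then luminescence read.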
ALDH1A1 block – qHTS Assay for Inhibitors of Aldehyde Dehydrogenase 1 (ALDH1A1) | 220,000 tested, 7.3% active | Purified ALDH1A1, NADH fluorescence, propionaldehyde substrate | Potency, µM (titrated, usually from 75.3 µM), for the others: at the top dose activity, negative = inhibition, actives largely listed as inhibitors | Aldehyde dehydrogenase 1A1 (Homo sapiens), P00352;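 note: potency is the fitted concentration of half-maximal effect; plate controls were no enzyme wells and a reference inhibitor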
Target sequence (P00352 whole entry, looked up): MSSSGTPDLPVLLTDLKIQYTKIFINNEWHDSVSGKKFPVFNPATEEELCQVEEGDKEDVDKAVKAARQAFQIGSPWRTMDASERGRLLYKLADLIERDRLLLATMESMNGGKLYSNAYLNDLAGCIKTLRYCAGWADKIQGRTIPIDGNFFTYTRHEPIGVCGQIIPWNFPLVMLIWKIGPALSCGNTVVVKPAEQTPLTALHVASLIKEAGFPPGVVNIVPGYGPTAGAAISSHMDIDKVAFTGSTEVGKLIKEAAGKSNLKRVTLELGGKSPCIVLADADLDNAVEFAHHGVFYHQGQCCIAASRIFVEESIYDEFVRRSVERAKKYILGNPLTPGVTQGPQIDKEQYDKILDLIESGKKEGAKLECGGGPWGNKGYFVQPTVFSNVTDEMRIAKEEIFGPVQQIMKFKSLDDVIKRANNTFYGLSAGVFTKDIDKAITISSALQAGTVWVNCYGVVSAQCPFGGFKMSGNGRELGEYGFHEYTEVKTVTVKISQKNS
HPGD inh – qHTS Assay for Inhibitors of HPGD (15-Hydroxyprostaglandin Dehydrogenase) | Potency, µM, inactives show top-dose activity change, negative = inhibition, usual class: inhibitors | 150,000 tested, 4.3% active | purified HPGD, NADH fluorescence kinetic, PGE2 substrate | 15-hydroxyprostaglandin dehydrogenase [NAD(+)] (Homo sapiens), P15428 | AID 894, 2007; note: potency is the fitted concentration of half-maximal effect
Target sequence (P15428 whole entry, looked up): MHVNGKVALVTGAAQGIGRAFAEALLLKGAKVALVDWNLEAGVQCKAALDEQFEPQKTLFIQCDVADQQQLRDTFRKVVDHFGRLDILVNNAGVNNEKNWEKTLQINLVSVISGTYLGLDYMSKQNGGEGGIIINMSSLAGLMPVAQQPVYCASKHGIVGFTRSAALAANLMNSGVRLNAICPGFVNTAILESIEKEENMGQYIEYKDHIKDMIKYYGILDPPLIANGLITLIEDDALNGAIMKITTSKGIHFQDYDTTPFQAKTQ
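20 nM HPGD preincubated 15 min at room temperature with compound in 50 mM Tris-HCl pH 8, 0.01% Tween 20. Started with 1 mM NAD+ and 30 uM prostaglandin E2; NADH fluorescence (360/450 nm) read 5 times over 30-s intervals, last minus first.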
PNC assembly inh – High Content Assay for Compounds that inhibit the Assembly of the Perinucleolar Compartment | PC3M PTB-GFP, PNC prevalence imaging, 16 h; stronger effect = lower value | activity change (PNC), negative = inhibition, % at 10 µM | 140,000 tested, 3.1% active | AID 2417, 2010;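 active = readout at or below -70, meaning at least 70% loss of cells showing the perinucleolar compartment, a nuclear body marking cancer cells; inconclusive = readout between -30 and a set limit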;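 note: plate controls were DMSO wells for no effect and camptothecin positive control wells for full effect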
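Read-out is percentage of cells bearing a perinucleolar compartment, from automated 20x imaging of fixed, Hoechst-stained PC3M PTB-GFP cells. Cells were seeded 4 h, then exposed 16 h to compound (23 nl of library stock) in duplicate plates.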
Starred values were filed as active, the others as inactive; ? = inconclusive; . = not tested or not shown; ! = not active in a repeat; [ ] = dose if it differs, or a comment. Only some compounds are listed: those with a hit (about 10% of all), similar ones and a draw of the others. Unless noted, calls come from the whole dose curve; as a rule, active = well fitted inhibition curve with a large enough effect (not every such curve was filed as active); inconclusive = small, poorly fitted or top-dose-only effect, or another doubt; inactive = no such curve, though single readings can be large or run the other way. Unless noted, % is set by controls: 0 for no effect and ±100 for the full control effect.

SMILES | LMNA splice mod | Luc counter | ALDH1A1 block | HPGD inh | PNC assembly inh
CCCc1ccc(OCc2nc(-c3ccc(NC(=O)c4cccs4)cc3)no2)cc1 | -0.7% | -6.2% | -8.4% | ? | -90.8*
O=C(CSc1n[nH]c(-c2ccccc2)n1)c1ccc(O)c(O)c1 | ? | -1.6% | -2.1% | 3.55µM* | 5.2
CN=C1S/C(=C\c2cc(C)n(-c3ccccc3F)c2C)C(=O)N1C | ? | -18.4% | 17.8µM* | 22.4µM* | 22.3
O=C(C(Cc1ccccc1)n1cccc1)N1CCCCC1 (centres undefined) | -2.7% | -6.0% | 3.3% | 12.6µM* | ?
CC(=O)c1ccccc1Oc1nc(CN2CCOCC2)nc2scc(-c3cccs3)c12 | 20.9% | -1.7% | 22.4µM* | -4.5% | 4.3
COc1ccc(-c2nc3c(c4c2C[C@H](c2ccccc2)OC4)CN(C(=O)Nc2cccc(C#N)c2)CC3)c(C)c1 | ? | -4.0%[7.66 µM] | ? | -1.2% | .
COc1ccc(CCNC(=O)c2ccc(CNS(=O)(=O)c3cccc(Cl)c3)cc2)cc1OC | ? | -1.1% | 3.55µM* | -11.6% | ?
COc1ccc(-c2nnc(SCCc3ccccc3)n2N)cc1 | -1.9% | 0.1% | 0.4% | -19.1% | 1.2
O=C(CSc1ncnc2nc[nH]c12)c1ccccc1 | ? | -4.8%[7.66 µM] | 28.2µM*! | 28.2µM*! | -19.9
Cn1c(=O)c2c(ncn2CCSS(=O)(=O)O)n(C)c1=O | . | 0.1%[7.66 µM] | 0.6%[13.5 µM] | -7.8% | .
COc1cc2c(cc1OC)-c1cc3cc(OC)c(OC)cc3c(=O)n1CC2 | . | -0.5% | ? | ? | .
CCCCN1C(=O)CC(Sc2ccccc2C(=O)O)C1=O (centres undefined) | 2.0% | -5.5% | ? | 2.5% | ?
COCCn1c(Sc2ccc(C)cc2)nc2c1c(=O)[nH]c(=O)n2C | 10.5% | -1.8% | 12.6µM* | -23.1% | 39.7
COc1cc(/C=C(\NC(=O)c2ccccc2)C(=O)Nc2cccc(O)c2)c([N+](=O)[O-])cc1OC | 1.2% | -2.0% | -13.2% | -8.4% | 13.3
Cc1cc([N+](=O)[O-])cc(C)c1OCC(=O)N/N=C/c1ccc(OC(=O)c2ccccc2)cc1 | -10.9% | 2.3% | -5.9% | -12.6% | -100.0*
O=C(CN(C(=O)c1cc2c(s1)CCC2)C1CCCC1)NCc1cccs1 | 6.7% | 10.5% | 15.8µM* | -6.1% | -26.5
O=C(O/N=C1\C(=O)N(c2ccccc2)c2ccccc21)C1CC1 | ? | 0.1% | -3.6% | . | .
CC(C(=O)N1CCCc2c1c(=O)oc1ccc(O)cc21)N1CCc2ccccc2C1 (centres undefined) | -1.7% | . | ? | . | -13.9
CCc1nn2cc(C(=O)c3ccccc3O)cnc2c1-c1ccc(F)cc1 | ? | -0.7% | ? | 15.8µM* | 63.1
Cc1cc(C)c(C#N)c(SCc2nnc(-c3ccccc3)o2)n1 | ? | -2.0% | 1.0% | 3.98µM* | 0.6
COc1ccc(-c2[nH]ncc2CN2CCCC2c2nonc2C)c(F)c1 (centres undefined) | 14.5%[46 µM] | -1.6% | ? | . | .
C[C@@H](C(=O)Nc1ccc2ccccc2c1)[C@@H]1C[C@@]1(C)[C@@H](NC(=O)Oc1ccc(F)cc1)c1ccccc1 | . | -3.8% | -12.4% | -3.2% | .
CC(C)CN1CCCC2(CCN(S(=O)(=O)c3ccccc3)CC2)C1 | . | -2.2% | -15.1% | -0.4% | .
CSC(SC)=C(C#N)C(=O)c1ccccc1 | ? | . | 22.4µM* | . | .
CC(=O)C1=C(C)N(c2ccccc2)C(=O)C1(NS(=O)(=O)c1ccc(N)cc1)C(F)(F)F (centres undefined) | -19.0%[46 µM] | -2.7% | 4.8% | . | .
SMILES | LMNA splice mod | Luc counter | ALDH1A1 block | HPGD inh | PNC assembly inh
CCOC(=O)c1c(CN(CC)CC)oc2ccc(OC)cc12 | -5.7% | 0.2% | -5.0% | -16.3% | -100.0*
C=C1c2cccc(O)c2C(O)=C2C(=O)[C@]3(O)C(O)=C(C(N)=O)C(=O)C(N(C)C)C3C(O)C12 (some centres undefined) | . | -7.5% | 7.4% | 15.8µM* | .
O=C(N/N=C/c1ccc(N2CCOCC2)o1)c1cccc(C(F)(F)F)c1 | -7.8% | -1.8% | ? | ? | -100.0*
Cc1cc2ccccc2n1CCNC(=O)C(C)C | -16.0% | 2.5% | -11.1% | -3.2% | 5.7
Cc1cc(NC(=O)CSc2nccn2C)no1 | . | 2.1% | 7.4% | . | .
CCOc1cc(/C=N/n2cnnc2)ccc1OCC(=O)Nc1ccccc1OC | -3.9% | -0.6% | ? | ? | 11.6
O=C(/C=C/c1ccc(N2CCCCC2)c([N+](=O)[O-])c1)c1ccc(S(=O)(=O)N2CCCC2)cc1 | -2.4% | -3.5% | 4.47µM* | -9.3% | 31.5
COc1ccc(/C=C/C(=O)NCCN2CCOCC2)cc1OC | 0.0%[46 µM] | 3.9% | ? | . | .
NC(N)=N/N=C(/c1ccccc1)c1ccc(O)cc1O | . | -0.5%[7.66 µM] | -2.4%[13.5 µM] | -3.9% | .
O=C(O)c1ccc(C(=O)c2ccc3c(c2)C(=O)N(Cc2ccco2)C3=O)cc1 | 12.2% | -1.7% | 11.2µM* | 8.91µM* | ?
CC1CC1C(=O)OCC(=O)NCc1ccccc1Cl (centres undefined) | -11.6% | 0.6% | ? | -15.7% | 29.6
COc1ccc(/C=C(\C#N)C(=O)N2CCOCC2)cc1Br | 3.4% | -2.5% | ? | 15.8µM* | 34.0
Cc1cccc(-n2c(-c3csc(C(C)C)c3)n[nH]c2=S)c1 | -8.1% | -1.4% | 15.8µM* | ? | 15.8
COc1cc(/C=C2\C(=O)N(CCC#N)N=C2C)ccc1OCC(=O)Nc1ccccc1 | -2.8% | -3.2% | 12.6µM* | 10µM* | -26.2
O=C(CSc1nnc(SCc2ccccc2)s1)NNC(=S)Nc1ccccc1 | -10.1% | 5.7% | 3.16µM* | 10µM* | ?
CCOC(=O)c1cc(-c2ccco2)nc2c1c(C)nn2-c1cccc(Cl)c1 | -8.0% | -1.3% | ? | ? | -18.9
COC(=O)[C@H]1O[C@@H](c2cc(OC)c(C)c(OC)c2OCc2ccccc2)[C@H](C)[C@H]2O[C@@]12C | . | 1.1% | -3.2% | -2.7% | .
CCOC(=O)N/N=C/C=C/c1ccccc1[N+](=O)[O-] | -12.8%[46 µM] | -5.1% | 10µM* | . | .
CC(C)CN=C(N)N=C(N)N | . | -2.9%[7.66 µM] | 9.1%[13.5 µM] | -3.5% | .
O=C1CN(S(=O)(=O)c2ccc(F)cc2)CC(=O)N1CCc1ccccc1 | 1.4% | 6.6% | ? | ? | -100.0*
Cc1ccc(CN2CCN(/N=C/c3ccc(C)s3)CC2)cc1 | -6.0% | -0.1% | -0.7% | -11.0% | 52.5
Cc1ccc(C(=O)OCC(=O)c2c[nH]c3ccccc23)cc1 | -8.2% | -1.1% | 8.6% | -5.9% | 68.3
CC(=O)OCC1(C)CN(c2ccccc2)NC1=O (centres undefined) | . | -1.6% | 10µM* | . | .
CCSc1nc2sc3c(c2c(=O)[nH]1)CCCC3 | -2.8% | 0.6% | -0.1% | -15.0% | 2.0

High-throughput results (PubChem)
